Screening results deposited in PubChem BioAssay by The Scripps Research Institute Molecular Screening Center.
A selection: hits, their analogues and other compounds. The true share with any hit is near 2.3%.
CHRM1 agonist – human M1 muscarinic receptor agonism. P11229. CHO-K1 hM1, Fluo-8 calcium fluorescence, agonist mode; 0% DMSO, 100% acetylcholine EC100. activation, % at 3 µM. actives 0.33% (n = 360,000). AID 588814;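 active = activation above the run's mean compound activation plus 3 SD, cut at about 16% in these data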;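 also: peak over basal fluorescence ratio within a 140 s kinetic read after compound addition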
Target sequence (P11229 whole entry, looked up): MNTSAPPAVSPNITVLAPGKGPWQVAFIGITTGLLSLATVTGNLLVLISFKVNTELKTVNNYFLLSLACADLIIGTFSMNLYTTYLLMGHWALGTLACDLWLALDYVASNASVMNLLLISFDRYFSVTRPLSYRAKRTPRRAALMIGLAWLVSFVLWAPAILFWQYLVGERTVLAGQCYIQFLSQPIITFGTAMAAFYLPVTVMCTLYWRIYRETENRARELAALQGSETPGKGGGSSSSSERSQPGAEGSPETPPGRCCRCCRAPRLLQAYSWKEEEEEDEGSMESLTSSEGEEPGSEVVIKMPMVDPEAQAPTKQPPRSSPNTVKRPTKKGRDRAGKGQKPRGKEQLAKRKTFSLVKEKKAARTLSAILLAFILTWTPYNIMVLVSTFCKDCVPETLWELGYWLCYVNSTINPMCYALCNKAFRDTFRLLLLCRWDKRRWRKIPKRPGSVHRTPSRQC
CHO-K1 Ca PAM – M1 PAM counterscreen hit in parental CHO-K1 cells; actives 0.02% (n = 360,000); ATP EC20, Fluo-8 calcium fluorescence; 0% at ATP EC20, 100% at ATP max; activation, % at 3 µM;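 active = activation above the run cutoff, the mean activation of all test compounds plus 3 SD, cut at about 40% in these data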;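 also: peak over basal fluorescence ratio in a 140 s read after ATP addition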
CHO-K1 Ca antag – nonselective inhibitor or artifact in parental CHO-K1 cells; ATP-induced calcium, Fluo-8 fluorescence; AID 602250; inhibition, % at 3 µM; actives 0.6% (n = 360,000);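 active = inhibition above a per-plate cutoff, the plate's mean sample inhibition plus 3 SD, cut at about 24% in these data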
M1 PAM – potentiates human M1 receptor response to acetylcholine. activation, % at 3 µM. CHO-K1 hM1, Fluo-8 calcium fluorescence, ACh EC20; 0% = ACh EC20, 100% = maximal ACh. actives 0.088% (n = 360,000); in the data active = activation above about 19%, passing the limit was not always enough
CHRM1 antagonist – antagonists of human M1 muscarinic receptor; CHO-K1 hM1, Fluo-8 calcium fluorescence, ACh EC80 antagonist; AID 588852; actives 1.3% (n = 360,000); inhibition, % at 3 µM; P11229;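 active = percent inhibition above its own plate's cutoff, namely the mean of that plate's compound wells plus 3 SD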;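 also: peak over basal fluorescence ratio during 140 s after agonist addition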
CHO-K1 Ca ag – M1 agonist counterscreen hit in parental CHO-K1 cells. Fluo-8 calcium fluorescence; scaled to maximal ATP response, vehicle zero. activation, % at 3 µM. actives 0.48% (n = 360,000). AID 602248; in the data active = activation above about 15%;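 also: untransfected CHO-K1 host cells lacking M1 receptor as counterscreen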
Of the large screens only hits and unclear results are named; the others gave an inactive call.

CCc1noc(C)c1C(=O)OCC(=O)Nc1nc(-c2ccc(F)c(F)c2)cs1	CHRM1 antagonist 42
CCN(CC)S(=O)(=O)c1cc(OC)c(Cl)cc1OC	none
NS(=O)(=O)c1ccc(NC(=S)NCCc2ccccc2)cc1	none
CN(CC(=O)Nc1cccc(F)c1)C(=O)Cc1n[nH]c(=O)c2ccccc12	CHRM1 antagonist 41
COc1ccc(N(C)S(=O)(=O)c2cccc(C(=O)OCC(=O)NCc3ccccc3OC)c2)cc1	CHRM1 antagonist 25.2
CCCNCCC(c1ccco1)c1ccccc1OC (stereo not drawn)	CHRM1 antagonist 41
COc1ccccc1Oc1nc([N+](=O)[O-])nn1CC(N)=O	none
CSc1ncccc1C(=O)OCC(=O)NC1CCS(=O)(=O)C1 (stereo not drawn)	CHO-K1 Ca ag 16
CCN(CC)CCOCCOC(=O)C(CC)(CC)c1ccccc1	CHRM1 antagonist 38
C[C@H](CO)N1C[C@H](C)[C@@H](CN(C)S(=O)(=O)c2ccccc2F)Oc2ncc(C#Cc3cccnc3)cc2C1=O	none
CCC(Oc1ccc(C)cc1)C(=O)Nc1ccc(S(=O)(=O)Nc2nccs2)cc1 (stereo not drawn)	CHRM1 agonist 19
CCCCNc1c(-c2ccc(OC)c(SC3CCCCC3)c2)nc2cc(C)ccn12	none
CCOC(=O)C1CCCN(S(=O)(=O)c2ccc(NC(C)=O)cc2)C1 (stereo not drawn)	none
CN(C)C(CNC(=O)c1ccc(Br)cc1)c1ccco1 (stereo not drawn)	none
Cc1cc(C(O)c2ncc(-c3cccc4ccccc34)[nH]2)ccc1F (stereo not drawn)	CHO-K1 Ca antag 24
O=c1[nH]c2ccc(S(=O)(=O)N3CCC(Cc4ccccc4)CC3)cc2o1	CHO-K1 Ca antag 24
Cc1nn(-c2ccccc2)c(C)c1C(=O)NCc1ccccc1F	none
CCOc1cc(/C=C/C(=O)Nc2ccc(C(=O)NCCN(CC)CC)cc2)ccc1OCC(C)C	CHRM1 antagonist 64
COc1ccc(/C=C2\SC(=O)NC2=S)cc1OC	CHO-K1 Ca ag 21
O=C(CSc1ccc2nnc(-c3cccnc3)n2n1)Nc1ccc(F)cc1F	none
CCCc1cc(=O)[nH]c(SCC(=O)N(CCOC)c2c(N)n(Cc3ccccc3)c(=O)[nH]c2=O)n1	none
CN(C)C(=O)c1cc(C(=O)Cc2ccccc2)c[nH]1	none
O=C(C[n+]1ccc(/C=N/O)cc1)NC1CCCCC1	none
COc1ccc(CN2CCC[C@]3(N[C@H](c4ccccc4)[C@@H]4C(=O)N(C)C(=O)[C@@H]43)C2=O)cc1	none
CCOC(=O)C1CCN(C(=O)COc2ccc(S(=O)(=O)N3CCOCC3)cc2)CC1	none
Cn1c(CCN2CCN(c3ccccn3)CC2)nc2cc(NC(=O)COc3ccc(Cl)cc3)ccc21	CHRM1 antagonist 95
Cc1ccc(S(=O)(=O)NN2C(=O)/C(=C/c3cccs3)SC2=S)cc1	CHO-K1 Ca antag 26
O=C(NCC(c1cccs1)N1CCOCC1)c1ccccc1NS(=O)(=O)c1ccc(Cl)c([N+](=O)[O-])c1 (stereo not drawn)	CHO-K1 Ca ag 16
O=C(Nc1cc(C(F)(F)F)ccc1F)C1Cc2c(-c3ccccc3Oc3ccccc3)ccnc2O1 (stereo not drawn)	none
COc1cc2c(cc1OC)CN(c1nc(CN3CCCCC3)nc3sc4c(c13)CCCC4)CC2	CHO-K1 Ca ag 20.1
CNC(=S)N1N=C(c2ccc(OC)cc2)CC1c1ccccc1Cl (stereo not drawn)	CHRM1 antagonist 34
Cc1cc(NC(=O)COC(=O)[C@@H](NS(=O)(=O)c2ccc(Br)cc2)C(C)C)no1	none
c1ccc(CCNCCOc2ccccc2)cc1	CHO-K1 Ca ag 15
O[C@H]1CN(CC2CCCCC2)[C@@H](c2ccc(Cl)cc2)C[C@@H]1n1cc(C2CC2)nn1	CHRM1 antagonist 36.7
CCOC(=O)N1CCC(N(CCN(C)C)C(=S)Nc2ccc(F)c(Cl)c2)CC1	CHO-K1 Ca antag 27
COc1ccc(-c2cc(NC=O)c3ncc(-c4cccc(C(=O)NCCN(C)C)c4)n3c2)c(OC)c1	CHRM1 antagonist 85.3
O=C(c1ccccc1SCc1ccc(F)cc1)N1CCOCC1	none
CC(=O)Nc1ccc(/C=N/N2C(C)CCCC2C)cc1 (stereo not drawn)	none
CC1=C(C)CC(C(=O)NC2CCCC2)C(C(=O)O)C1 (stereo not drawn)	none
CCOc1ccc(-c2c(C(=O)N/N=C/C3CCCCC3)nnn2-c2nonc2N)cc1	none
CC[N+](C)(CC)CCOC(=O)C(O)(c1ccccc1)C1CCCCC1 (stereo not drawn)	CHRM1 antagonist 98
C[C@@H]1CN([C@@H](C)CO)C(=O)c2cc(C#CCN(C)C)cnc2O[C@H]1CN(C)Cc1ccc2c(c1)OCO2	CHRM1 antagonist 62
COc1ccc(O)c(/C=N/NC(=O)CN2CCS(=O)(=O)CC2)c1	none
Cn1c(CCC(=O)OCC(=O)Nc2ccc(Oc3ccccc3)cc2)nc(=O)c2ccccc21	CHRM1 antagonist 37
O=C(NCc1cccnc1)c1ccc(S(=O)(=O)N2CCCCC2)cc1	none
CC(C)=N/N=C(\c1cccc([N+](=O)[O-])c1)C12CN3CN(CN(C3)C1)C2	CHRM1 antagonist 62
N=C1C(c2ccccc2)=C(O)CN1CCCO	none
O=c1[nH]c2cc3ccccc3cc2nc1-c1nnnn1Cc1ccccc1	none (no result: CHRM1 agonist, M1 PAM, CHRM1 antagonist)
Cc1ccc(N2C(=O)CC(Nc3ccc(Cl)c(S(=O)(=O)N(C)C)c3)C2=O)c(C)c1 (stereo not drawn)	none
C=CCn1c(COc2ccccc2)nnc1SCc1ccc(C#N)cc1	none
CC1CN(S(=O)(=O)c2cccc(C(=O)NCc3ccccn3)c2)CC(C)O1 (stereo not drawn)	none
CCc1noc(C)c1C(=O)Nc1nnc(C(CC)CC)s1	none
CSc1ccc(-c2cccc3nncn23)cc1	none
S=c1[nH]nc(-c2ccncc2)n1/N=C/C(Cl)=C\c1ccccc1	CHRM1 agonist 39
O=C(NCc1ccco1)C(=O)NCC1OCCN1S(=O)(=O)c1ccc(F)cc1 (stereo not drawn)	none
